Shown are actives, neighbours in structure and some others; about 2.9% of the full set was active somewhere.
GRK2 aptamer HTS – compounds blocking aptamer binding on GRK2 – biochemical, human GRK2, bead flow cytometry, HTS, primary screen; FAM-aptamer displacement from GRK2; inhibition of aptamer binding, % at 10 µM; hit rate 0.59% among 330,000; AID 488847, 2010;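 active means inhibition of aptamer binding above 40%, roughly 3 SD of noise, on plates passing a quality check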;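 further: median bead fluorescence of bound FAM aptamer so fluorescent compounds give negative values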
B2AR ag – beta2AR agonists driving receptor internalization, primary screen, cell-based, FAP fluorogen, flow cytometry; hit rate 0.43% among 340,000; Am2.2-beta2AR cells; response, % (no concentration beside the values);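 active means response above a set limit, near 3 SD of response in nonfluorescent compounds, cut at about 42% in these data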
Target sequence (P07550 whole entry, looked up): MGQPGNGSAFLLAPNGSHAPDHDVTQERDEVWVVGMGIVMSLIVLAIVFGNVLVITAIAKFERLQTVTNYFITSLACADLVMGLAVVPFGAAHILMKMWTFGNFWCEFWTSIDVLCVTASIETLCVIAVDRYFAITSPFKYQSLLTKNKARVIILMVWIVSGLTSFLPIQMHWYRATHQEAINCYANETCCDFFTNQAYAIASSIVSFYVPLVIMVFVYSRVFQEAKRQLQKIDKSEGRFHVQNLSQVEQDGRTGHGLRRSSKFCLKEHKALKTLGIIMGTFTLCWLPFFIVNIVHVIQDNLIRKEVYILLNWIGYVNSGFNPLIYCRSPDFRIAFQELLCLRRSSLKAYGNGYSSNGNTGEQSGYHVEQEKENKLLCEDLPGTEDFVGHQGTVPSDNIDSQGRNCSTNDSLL
PP1 counter – PP1-alpha phosphatase inhibitors, primary screen, counter-screen for PP5 inhibitor project, biochemical, fluorescence, OMFP substrate, single point. purified PP1alpha. AID 2235, 2010. inhibition, % at 6.7 µM. hit rate 0.9% among 320,000. Serine/threonine-protein phosphatase PP1-alpha catalytic subunit (Homo sapiens), P62136;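 active means inhibition above the mean inhibition of all tested compounds plus 3 SD, computed separately for each screening campaign, cut at about 15% in these data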
Exocytosis inh – LAMP-1 surface exposure blockers, TALL-104 cells – cell-based, flow cytometry, MLPCN library, primary screen | TALL-104 LAMP-1 surface exposure; cells stimulated with thapsigargin and PMA | hit rate 0.66% among 360,000 | inhibition, % at 10 µM;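 active means inhibition above about 55%, limit read from the data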
NadD block – inhibitors of S. aureus NadD, primary screen, biochemical, colorimetric, uHTS; inhibition, % at 20 µM; purified NadD enzyme, colorimetric absorbance read-out; AID 602399, 2012; hit rate 0.78% among 360,000; in the data active means inhibition above about 26%
GRK2 CP1 – GRK2 aptamer-displacing inhibitors, retest, confirmation, biochemical, cherry pick 1, bead flow cytometry; aptamer displacement, % at 10 µM; AID 504451, 2011; bead-bound GRK2, FAM-aptamer displacement; hit rate 4% among 2,000; shares compounds with GRK2 aptamer HTS;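 active means aptamer displacement above 40%, near three times the noise of non-fluorescent compounds, on plates passing quality checks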;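 further: negative values mostly reflect intrinsic compound fluorescence rather than true enhancement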
Aptamer quench – counter-screen for GRK2 aptamer inhibitors: fluorescent aptamer quenchers. Fluorescent RNA aptamer beads, quenching, flow cytometry; active compounds read high. fluorescence change (kMESF span), kMESF (test concentration not listed). 110 tested, under 10 active. shares compounds with GRK2 aptamer HTS. AID 504521;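 active means compounds whose bead fluorescence drops by more than 37 kMESF across the dose range, marking them as dye quenchers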
FAM quench CP1 – aptamer fluorescence quenching in GRK2 counter-screen. shares compounds with GRK2 aptamer HTS. fluorescence response (% of DMSO), % at 10 µM. 2,000 tested, under 10 active. AID 504580. Carboxyfluorescein RNA aptamer on beads, flow cytometry quenching; active compounds read low;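 active means compounds that quench the bead-bound fluorescent RNA probe, cutting fluorescence to under half of the solvent control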;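 further: counterscreen run without GRK2 so only probe quenching by compound is measured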
* marks the source's active call; other numbers are inactive results; i = inactive; . = not tested or not shown.

SMILES	GRK2 aptamer HTS	B2AR ag	PP1 counter	Exocytosis inh	NadD block	GRK2 CP1	FAM quench CP1	others
O=C(CCCCCN1C(=O)[C@@H]2Cc3ccccc3CN2C1=O)Nc1cccc(F)c1	0	-2	-3	0	-8	3	96
C/C(Cn1nnc2ccccc21)=N\OC(=O)c1ccccc1C	75*	-4	7	-1	-1	-17	96
Cc1[nH]c2ccccc2c1/C=N/NC(=O)C1CC1(c1ccccc1)c1ccccc1 (configuration not stated)	0	4	2	3	18	.	.
Cc1cccc(NC(=O)CCCCCN2C(=O)[C@@H]3Cc4ccccc4CN3C2=O)c1	0	2	5	1	-6	-1	98
COc1ccc(NC(=O)CCCCCN2C(=O)[C@@H]3Cc4ccccc4CN3C2=O)cc1Cl	0	-10	1	1	-7	0	99
Cc1occc1-c1nnc(SCC(=O)Nc2nc3ccccc3s2)o1	0	3	-2	-7	-11	.	.
O=C(NNC(=O)c1ccccc1-n1cccc1)c1cncc(Br)c1	0	5	.	-4	1	.	.
CN(C(=O)c1cccc(C#N)c1)c1nnc(-c2ccncc2)s1	.	0	.	3	-5	0	107
CCCCC(=O)Nc1nnc(CCc2ccccc2)s1	99*	-8	2	-3	-7	0	97
NC(=O)C(=O)N/N=C/c1cccc(C(F)(F)F)c1	61*	8	0	-1	-1	0	101
O=C(CCS(=O)(=O)c1ccccc1)Nc1nncs1	54*	-2	-3	-2	6	6	101
CN(C(=O)CCN1C(=O)/C(=C/c2ccccc2)SC1=S)C1CCS(=O)(=O)C1 (configuration not stated)	72*	-14	-5	-1	-3	0	99
CCC(C)(C)NC(=O)C(c1ccccc1)N(C(=O)c1csnn1)C1CC1 (configuration not stated)	60*	-2	-1	0	0	-1	99
Cc1cccc(N(CC(=O)NC2CCCC2)C(=O)c2nsc(Cl)c2Cl)c1C	1	1	-2	1	-8	.	.
COc1ccc(C(=O)N2C=Cc3ccccc3C2C(N)=O)cc1 (configuration not stated)	.	.	.	17	0	.	.
Cc1cc2cc(CNC(=O)c3ccc4c(c3)OCO4)ccc2n1C	22	-1	8	-3	18	4	94
O=C(N/N=C/c1cccnc1)c1cc(-c2ccc(Cl)cc2)nc2ccccc12	2	-14	-2	2	9	.	.
F[B-](F)(F)c1cc2ccccc2s1	.	-4	.	7	1	.	.
COc1ccc(/C=N/NC(C)(C)C)c(OC)c1	0	-5	-1	3	0	.	.
OCCN1CCN(c2ncnc3c2sc2nc(N4CCOCC4)c4c(c23)CCC4)CC1	3	18	4	-1	-2	.	.
Cc1cc(C)cc(NC(=O)COC(=O)COc2ccc(N(C)S(=O)(=O)c3cccs3)cc2)c1	41*	2	.	-14	-2	-3	98
CN(CCO)C(=O)c1c(NC(=O)c2ccccc2)sc2c1CCCC2	42*	-2	-1	3	-1	1	95
CCc1nnc(NC(=O)CSc2nnc3nc(C)cc(C)n23)s1	1	-21	-1	3	-3	.	.
O=C(Cc1cccs1)NCc1cccc(Br)c1	55*	7	.	-8	-8	2	102
COC(=O)c1ccc(N)cc1O	1	1	1	-1	-2	.	.
SMILES	GRK2 aptamer HTS	B2AR ag	PP1 counter	Exocytosis inh	NadD block	GRK2 CP1	FAM quench CP1	others
COC(=O)c1[nH]c2ccc(C)cc2c1NC(=O)CN1CCCc2ccccc21	89*	5	17*	-4	28	-6	118
Cc1nnc(NC(=O)c2ccc(Br)o2)s1	85*	2	-4	14	-7	-2	105
COc1ccc(OC)c(S(=O)(=O)N2CCN(c3c(C)cccc3C)CC2)c1	95*	1	4	-10	-5	-1	101
COc1ccc(NC(=O)C2CSC(C)(C)N2C=O)cc1 (configuration not stated)	75*	-3	4	-15	5	-3	100
CC(=O)C[C@H](O)CC(=O)[C@@H]1OC(=O)CCCCC/C=C/Cc2ccccc21	0	0	.	5	-6	.	.
CN(CCc1ccccc1)C(c1ccnc2ccccc12)c1nnnn1-c1ccc2c(c1)OCCO2 (configuration not stated)	.	.	.	1	2	.	.
Oc1ccccc1-c1cc(C(F)(F)C(F)F)nc(-c2ccccc2)n1	2	4	-2	-2	6	.	.
Cc1cc(C)c(S(=O)(=O)N2CCN(C(=O)CCn3nc(C)c(C)c3C)CC2)c(C)c1	1	5	1	-9	-1	.	.
O=C(COc1ccc(/C=N/NC(=O)c2cc3ccccc3o2)cc1Cl)Nc1ccccc1	54*	8	2	-1	-2	23	123
CCOCCc1nnc(NC(=O)C2CC(=O)N(c3ccc(OCC)cc3)C2)s1 (configuration not stated)	93*	-4	1	-7	-3	0	96
COc1cccc(CC2(CO)CCCN(Cc3cn[nH]c3-c3ccc(F)cc3)C2)c1 (configuration not stated)	0	-5	-2	-3	6	-3	104
CN(C)/C=C/C=C1C(=O)CCCC1=O	42*	7	-5	-3	-1	11	102
COc1ccccc1-[n+]1c(C)cc(/C=C2\Sc3ccccc3N2C)cc1C	68*	i	4	45	-8	62*	162	Aptamer quench=-2
NC(=O)CC(NC(=O)Cc1ccc(Br)cc1)c1ccc(N2CCCCCCC2)c([N+](=O)[O-])c1 (configuration not stated)	4	-4	7	-4	-11	.	.
O=C(NC1CCCCCC1)C1CCN(C(=O)c2cccc(Cl)c2)CC1	1	22	0	-5	0	.	.
Cc1cc(C(C)(C)C)cc(S(=O)(=O)NCCO)c1C	99*	0	1	0	-2	-5	100
O=C(Cn1cc([N+](=O)[O-])cn1)N1CCc2ccccc21	3	-9	0	-2	-3	0	99
CC1CCN(CCOCCOc2ccccc2Br)CC1	95*	3	4	3	-8	-2	98

Assay outcomes from PubChem.
